From PubChem BioAssay AID1494157 (National Center for Advancing Translational Sciences (NCATS), 2020)
Results filed as inconclusive are left out. Unmarked numbers belong to inactive results. Calls of active or inactive are those of the source. Calls come from the whole dose curve.

Assay: Confirmatory qHTS for inhibitors of MERS-S pseudo-typed particle cell entry
Settings: MERS-S pseudotyped particle entry, luciferase reporter; series mostly up to 57.1 µM

SMILES | Potency | activity change, negative = inhibition
Cc1oncc1C(=O)Nc1ccc(C(F)(F)F)cc1 | inactive | 
CC(C)OC(=O)OCOP(=O)(CO[C@H](C)Cn1cnc2c(N)ncnc21)OCOC(=O)OC(C)C | 0.0192 µM (active) | 
C[C@H]1[C@H](OC(=O)CCC(=O)O)O[C@@H]2O[C@@]3(C)CC[C@H]4[C@H](C)CC[C@@H]1[C@@]24OO3 | 0.857 µM (active) | 
CC(CN(C)C)CN1c2ccccc2CCc2ccccc21 (centres undefined) | 17.1 µM (active) | 
CN(C)CC/C=C1\c2ccccc2Sc2ccc(Cl)cc21 | 8.57 µM (active) | 
COc1cc(NS(C)(=O)=O)ccc1Nc1c2ccccc2nc2ccccc12 | 1.36 µM (active) | 
CC(C)OC(=O)[C@H](C)N[P@](=O)(CO[C@H](C)Cn1cnc2c(N)ncnc21)Oc1ccccc1 | 0.0152 µM (active) | 
CC(=O)OCC1=C(C(=O)O)N2C(=O)[C@@H](NC(=O)Cc3cccs3)[C@H]2SC1 | inactive | 
O=C(Nc1ccc([N+](=O)[O-])cc1Cl)c1cc(Cl)ccc1O | 0.857 µM (active) | 
C=C(C)[C@H]1Cc2c(ccc3c2O[C@@H]2COc4cc(OC)c(OC)cc4[C@@H]2C3=O)O1 | 0.0136 µM (active) | 
CC(=O)N1CCN(c2ccc(OC[C@H]3CO[C@](Cn4ccnc4)(c4ccc(Cl)cc4Cl)O3)cc2)CC1 | 7.64 µM (active) | 
COc1cccc2c1C(=O)c1c(O)c3c(c(O)c1C2=O)C[C@@](O)(C(=O)CO)C[C@@H]3O[C@H]1C[C@H](N)[C@@H](O)[C@H](C)O1 | 3.83 µM (active) | 
Cc1nnc2n1-c1sc(CCc3ccc(CC(C)C)cc3)cc1C(c1ccccc1Cl)=NC2C (centres undefined) | 27.1 µM (active) | 
C[C@@H]1CCO[C@H]2Cn3cc(C(=O)NCc4ccc(F)cc4F)c(=O)c(O)c3C(=O)N12 | 0.0043 µM (active) | 
COc1cc2nccc(Oc3ccc(NC(=O)NC4CC4)c(Cl)c3)c2cc1C(N)=O | 17.1 µM (active) | 
CN1CC[C@H](CN2c3ccccc3Sc3ccccc32)C1 | 15.2 µM (active) | 
Cc1nnc(C(=O)NC(C)(C)c2nc(C(=O)NCc3ccc(F)cc3)c(O)c(=O)n2C)o1 | 0.0043 µM (active) | 
CCOc1cc2ncc(C#N)c(Nc3ccc(OCc4ccccn4)c(Cl)c3)c2cc1NC(=O)/C=C/CN(C)C |  | -18.9% [at 11.2 µM]
CN1CCCCC1CCN1c2ccccc2Sc2ccc(S(C)=O)cc21 (centres undefined) | 17.1 µM (active) | 
COC(=O)C1=C(C)NC(C)=C(C(=O)OCC(C)C)C1c1ccccc1[N+](=O)[O-] (centres undefined) | 19.2 µM (active) | 
CN1CCN(CCC=C2c3ccccc3Sc3ccc(S(=O)(=O)N(C)C)cc32)CC1 | 6.07 µM (active) | 
O=C(Nc1ccc(Cl)cc1)Nc1ccc(Cl)c(C(F)(F)F)c1 | 10.8 µM (active) | 
CN(C)CCOC(c1ccccc1)c1ccc(Br)cc1 (centres undefined) | 17.1 µM (active) | 
COc1cc2c(cc1Cc1cccc(Cl)c1F)c(=O)c(C(=O)O)cn2[C@H](CO)C(C)C | 0.304 µM (active) | 
CCSc1ccc2c(c1)N(CCCN1CCN(C)CC1)c1ccccc1S2 | 13.6 µM (active) | 
O=c1ccc2ccccc2o1 | inactive | 
CCCCc1oc2ccccc2c1C(=O)c1cc(I)c(OCCN(CC)CC)c(I)c1 | 10.8 µM (active) | 
CO[C@@]12[C@H](COC(N)=O)C3=C(C(=O)C(C)=C(N)C3=O)N1C[C@@H]1N[C@@H]12 | 0.961 µM (active) | 
C=C1c2c(Cl)ccc(O)c2C(O)=C2C(=O)[C@@]3(O)C(O)=C(C(N)=O)C(=O)[C@@H](N(C)C)[C@@H]3[C@@H](O)[C@H]12 | 19.2 µM (active) | 
